# Reference: ChEMBL document CHEMBL3988442, “University of Dundee, Small-Polar-MMV Screening Library” (2021)
# Among all 48,000 compounds or so, about 13,000 (27%) showed an effect of 50% or more. The list shows a part of the results.
# Tested on: Wolbachia pipientis
# Assay: Anti-Wolbachia Cell-Based Screen
# Format: functional
# Set-up: scale not given: in the data most compounds retested in dose-response had high values
# Conditions: 5 µM
row,Compound,Percent Effect [%]
1,O[C@@H]1C[C@H]2CN(Cc3ccccc3Cl)[C@H](Cc3ccccc3)CN2C1,117.1
2,CCn1nc(C)cc1C(=O)N1C[C@@H]2C[C@@H](c3noc(C)n3)O[C@@H]2C1,118.5
3,Cc1cccc(C(=O)N2CCCSCC2CN2CCCC2)c1 (stereo not given),114.9
4,CN(Cc1nccn1C)c1nccc(N2CCCC(O)C2)n1 (stereo not given),5.071
5,Cn1ccnc1CN1CCC2(CC1)CN(c1ccccn1)CCO2.O=C(O)C(F)(F)F.O=C(O)C(F)(F)F,-7.538
6,CC(C)OCCSc1nnnn1C1CCOCC1,-9.456
7,Cc1cc(C)c(CNC(=O)N2CCC(N3CCCC3)CC2)c(=O)[nH]1,3.168
8,CCCc1cc(C(=O)NCCC2=CCCCC2)[nH]n1,-0.1472
9,Cc1cnn(CC2CN(Cc3nnc(-c4occc4C)o3)CCO2)c1 (stereo not given),-2.933
10,Cn1cc(CNc2ccc(F)c(N3CCCS3(=O)=O)c2)cn1,-4.512
11,CC(C)c1nc2n(n1)CC(NCc1nnc(-c3ccco3)o1)CC2 (stereo not given),-6.468
12,CC(C)[C@@H]1CN(c2ccc(F)cn2)C[C@H]1NS(C)(=O)=O,-10.09
13,C[C@H]1CC[C@H](C(=O)N2CCC(n3cc(C4(O)CCCC4)nn3)CC2)CC1,3.706
14,CC(C)N(C)Cc1nnc2n1CCCN(S(=O)(=O)C1CC1)C2.O=C(O)C(F)(F)F,-4.148
15,CCOCCNC(=O)Cc1cccc(I)c1,3.378
16,Cc1cc(CN2CCN(S(C)(=O)=O)CC(C(=O)N(C)C)C2)no1 (stereo not given),130.4
17,CC(=O)N(CCc1nc(-c2cc(C(N)=O)co2)cs1)C(C)C,-2.269
18,Cc1cc(C(F)(F)F)nc(CCNC(C)Cn2cncn2)n1 (stereo not given),108.9
19,COc1cccc(N2CCN(Cc3ccc(NC(C)=O)cc3)CC2=O)c1,-1.185
20,CC(=O)Nc1nc(CN2CCn3c(nnc3C3CC3)C2)cs1,-1.677
21,O=C(c1csnn1)N1CCc2ccccc21,9.308
22,CSCCC(NC(=O)c1ccc2ccccc2n1)C(=O)O (stereo not given),-5.769
23,Cc1ccc(N2CCCC3(COCCN(c4nccs4)C3)C2)nn1.O=C(O)C(F)(F)F.O=C(O)C(F)(F)F (stereo not given),-0.6863
24,Cc1cccc(C(=O)NCc2ccc(OCCN(C)C)cc2)c1C,-6.28
25,O=C(c1ccnnc1)N1C[C@@H]2CN(c3ncccn3)C[C@@H]2C1,15.26
26,CN(C)C(=O)c1nc(CN2C(=O)OC[C@@H]2c2ccccc2)no1,1.255
27,CCn1c(N)nc2cc(C(=O)N3CC(c4ccccn4)C3)cnc21,10.45
28,CCc1nc(C2CCCN2C(=O)c2nc(C)n3ccccc23)no1 (stereo not given),-3.852
29,O=C(c1cc2cccc(F)c2[nH]1)N1C[C@@H](O)[C@H](N2CCOCC2)C1,110.4
30,COCC1Cn2nnc(-c3cnn(C)c3)c2CN1Cc1ccc(C)o1 (stereo not given),87.7
